Screens deposited in PubChem BioAssay by National Center for Advancing Translational Sciences (NCATS).
RORg inh: blocks mouse ROR gamma transcriptional activity. P51450. Drosophila S2 Gal4-RORgamma UAS-luciferase reporter, 20 h. Potency, µM (highest dose often 53.6 µM), inactives show top-dose activity change, negative = inhibition, usual class: inhibitors. 5.4% of 310,000 active. AID 2551; further: potency means the concentration at half of the fitted maximal effect; nearly all actives have a fitted effect of over 60% in size
Target sequence (P51450 whole entry, looked up, the tested form may be a part): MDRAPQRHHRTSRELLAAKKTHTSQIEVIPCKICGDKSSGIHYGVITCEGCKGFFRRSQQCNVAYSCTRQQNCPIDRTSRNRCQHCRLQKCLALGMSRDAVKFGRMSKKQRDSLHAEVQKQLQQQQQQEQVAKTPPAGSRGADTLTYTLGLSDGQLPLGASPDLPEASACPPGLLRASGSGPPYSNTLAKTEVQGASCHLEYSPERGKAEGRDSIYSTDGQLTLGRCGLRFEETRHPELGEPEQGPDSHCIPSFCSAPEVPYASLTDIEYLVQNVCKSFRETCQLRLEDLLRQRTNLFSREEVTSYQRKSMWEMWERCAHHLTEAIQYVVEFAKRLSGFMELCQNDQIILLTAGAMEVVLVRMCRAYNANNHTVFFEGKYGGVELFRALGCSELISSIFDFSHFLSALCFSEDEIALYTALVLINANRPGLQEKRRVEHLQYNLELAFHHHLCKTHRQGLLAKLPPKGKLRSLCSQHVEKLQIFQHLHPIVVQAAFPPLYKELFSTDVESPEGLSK
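Luciferase reporter read in Schneider cells carrying Gal4-RORγ (mouse) and UAS-Photinus luciferase; cells given compound 1 h before 700 uM copper sulfate induction, then incubated 20 h at ambient temperature.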
DT40 TDP1 CPT: DT40-hTDP1 cell growth loss with CPT; chicken DT40 Tdp1-/-;hTDP1 cells + 20 nM CPT, ATP luminescence, 48 h; Potency, µM (series often up to 46.2 µM), inactives show at the top dose activity change, negative = growth inhibition, hits mostly inhibitors; 12% of 420,000 active; further: potency means the concentration at half of the fitted maximal effect; nearly all actives have a fitted effect of over 55% in size
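Chicken DT40 Tdp1-/- cells complemented with human TDP1, 400 cells/well, exposed to compounds plus 20 nM camptothecin for at least 48 h at 37 C; viability read as ATP content by CellTiter-Glo luminescence.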
Gal4-VP16 FLuc: counter-screen for ROR gamma inhibitors: Gal4-VP16 reporter; Drosophila S2 Gal4-VP16 UAS-luciferase, luminescence, 20 h; Potency, µM (series often up to 53.6 µM), for the others: top-dose activity, negative = inhibition, hits mostly inhibitors; 3.5% of 310,000 active;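 further: Gal4-VP16 expression switched on by copper sulfate through the metallothionein promoter; potency means the concentration at half of the fitted maximal effect; nearly all actives have a fitted effect of over 50% in size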
DT40 TDP1 no CPT: qHTS for Inhibitors of human tyrosyl-DNA phosphodiesterase 1 (TDP1): qHTS in cells in absence of CPT; 15% of 420,000 active; AID 686978, 2013; DT40 Tdp1-/- hTDP1 cells, no CPT, ATP luminescence, 48 h; Potency, µM (highest dose often 46.2 µM), without a hit: at the top dose activity change, negative = growth inhibition, hits mostly inhibitors; further: potency means the concentration at half of the fitted maximal effect; nearly all actives have a fitted effect of over 55% in size
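Cells were dispensed at 400 per well, compounds added by pin tool, plates incubated ≥48 hr at 37 °C, then CellTiter-Glo added for 30 min at room temperature before luminescence reading. Line: DT40 Tdp1-/- complemented with hTDP1; camptothecin omitted.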
ELG1 DNA repair: blocks ELG1-dependent DNA repair in HEK293T cells. AID 504467. 2.3% of 330,000 active. Potency, µM (series often up to 46.1 µM), inactives show at the top dose activity change, negative = inhibition, hits mostly inhibitors. HEK293T ELG1-luciferase reporter, luminescence, 16 h; DNA damage induced by 5-fluorouridine; further: potency means the concentration at half of the fitted maximal effect; nearly all actives have a fitted effect of over 55% in size
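5-Fluorouridine DNA damage + compound/DMSO, 2,000 cells/well, 16 h, 37 °C/5% CO2. ONE-Glo, 30 min RT, luminescence. Readout = decrease in reporter signal.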
IL1B secr inh: blocks inflammasome-driven IL-1 beta release. activity change, % at 57.5 µM. 4.7% of 360,000 active. THP-1 LPS/ATP IL-1B secretion, AlphaLISA, 16 h; hits give low values. AID 743279; in the data active means activity change below about -50%; inconclusive means mostly about -30% to -49%
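THP-1 cells pretreated 1 hr with compounds (up to 57.5 uM final), then stimulated with LPS (250 ng/mL final) plus ATP (1.25 mM final); secreted IL-1B measured by AlphaLISA after 16 hr, decreased signal indicating inhibition.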
* = called active by the depositor; ? = inconclusive; . = no result given. Most compounds without a hit are left out; they make up all but 21% or so of the library. Unless noted, the call rests on the fitted dose curve; in most records, active means well fitted curve in the direction sought with a large enough effect; inconclusive means small, poorly fitted or top-dose-only effect, or another doubt; inactive means no such curve, though single readings can be large; an effect the other way counts as inactive or inconclusive. On the % scale 0 is the no-effect control and ±100 the full control effect.

SMILES | RORg inh | DT40 TDP1 CPT | Gal4-VP16 FLuc | DT40 TDP1 no CPT | ELG1 DNA repair | IL1B secr inh
CCCN1CNc2c(c(=O)[nH]c(=S)n2CCC(C)(C)C)C1 | . | ? | . | 13µM* | . | .
CCCCC(=O)N(C)c1c(C)nc2ccc(C(=O)N3CCN(C(=O)c4ccco4)CC3)cn12 | . | -23% | . | -13% | . | -54*
CCn1c(=O)c2cc(C(=O)N(C)c3cc(C)ccc3OC)sc2c2ccccc21 | -3% | ? | 2% | ? | -25% | -84*
CCOC(=O)c1sc(NC(=O)CSc2nc3cccnc3n2C)nc1C | 0% | 5% | 1% | -14% | ? | 36
CCn1c2c(c(=O)n3ncc(C(=O)Nc4ccc(OC(F)(F)F)cc4)c13)CN(Cc1ccc(OC)cc1)CC2 | . | ? | . | 23µM* | . | .
CSc1ccc(/C=C/C(=O)c2ccc(NC(C)=O)cc2)cc1 | 13% | 16µM* | -1% | 21µM* | 23% | ?
CCOc1ccc(NS(=O)(=O)c2ccc(C(=O)N(C)Cc3cccc(OC)c3OC)cc2)cc1 | ? | 15µM* | ? | 15µM* | 16µM* | 0
CCOC(=O)N1CCC(NC(=O)c2cc(S(=O)(=O)NCCc3ccccc3)ccc2F)CC1 | ? | ? | -1% | ? | -24% | -11
COC(=O)C1=NN(C(=O)c2ccccc2)C(O)(c2ccc([N+](=O)[O-])cc2)C1 (stereo not drawn) | 5µM* | 5% | 7.1µM* | -7% | 7% | 3
CC(=O)N1CCOc2ccc(S(=O)(=O)NC[C@H]3O[C@@H](n4cnc5c(N)ncnc54)[C@H](O)[C@@H]3O)cc21 | . | -2% | . | -7% | 14% | 0
CC1CCN(c2nc3c(S(=O)(=O)c4ccccc4)nnn3c3ccc(Cl)cc23)CC1 | . | 16µM* | . | 18µM* | . | .
CC(C)(C)c1ccc(CSc2nnc(-c3ccccn3)n2Cc2ccco2)cc1 | ? | ? | 7.1µM* | ? | ? | -94*
O=S(=O)(Nc1ccc(S(=O)(=O)N2CCOCC2)cc1)c1ccccc1 | -16% | 0% | 7% | -24% | -11% | 7
COc1ccc(-c2c(C)c3ccc(O)c(CN4CCOCC4)c3oc2=O)cc1 | . | 16µM* | . | 23µM* | . | .
Cc1ccc(C)c(OCC(=O)OCC(=O)Nc2c(C)nn(-c3ccccc3)c2C)c1 | . | -9% | . | 2% | -4% | 12
COc1ccc(N(CC(=O)Nc2cccc(N(C)S(C)(=O)=O)c2)S(=O)(=O)c2ccccc2)cc1Cl | 7% | 10µM* | -3% | 21µM* | 8.2µM* | -1
COc1ccc2nc(Nc3ccc4c(c3)OCO4)sc2c1 | -12% | -15% | ? | -16% | ? | ?
O=C(COc1cccc2ccccc12)Nc1cc(Cl)ccc1C(=O)O | -36% | 11% | ? | -10% | -15% | -53*
CC(C)N(Cc1ccccc1)C(=O)Cn1ncc2c([nH]c3ccccc32)c1=O | . | -13% | . | ? | . | .
S=C(NCCc1ccncc1)Nc1cccc2ccccc12 | 10µM* | 8% | ? | -19% | -8% | -8
O=C(COC(=O)c1ccccc1O)NCc1ccc2c(c1)OCO2 | . | 6% | . | ? | -6% | 9
O=C(/C=C/c1ccccc1)NC(=S)Nc1ccccc1O | ? | ? | ? | 21µM* | ? | -63*
Cc1ccc(S(=O)(=O)N(CC(=O)Nc2ccccc2C(=O)O)c2cccc(Cl)c2C)cc1 | 6% | ? | -8% | ? | -24% | 15
CC(=O)Nc1ccc(/C=C/C(=O)c2ccc(-n3nncc3-c3ccccc3)cc2)cc1 | . | 5.6µM* | . | 10µM* | . | .
O=C(Nc1ccc(Cl)cc1)c1ccc2c(=O)n3c(nc2c1)CCCCC3 | 22% | ? | 8% | ? | ? | 29
SMILES | RORg inh | DT40 TDP1 CPT | Gal4-VP16 FLuc | DT40 TDP1 no CPT | ELG1 DNA repair | IL1B secr inh
CC(C)CCC1(CCNC(C)c2cccs2)CCOC(C)(C)C1 (stereo not drawn) | 18% | ? | 3% | ? | -3% | .
COc1cc(NS(C)(=O)=O)ccc1Cc1c2ccccc2nc2ccccc12 | -17% | 0.082µM* | -14% | 0.16µM* | . | .
CC(C)Cc1ccc(CN2CCCC(NC(=O)c3ccoc3)C2)cc1 (stereo not drawn) | 0% | 12µM* | ? | 13µM* | 3% | -8
CN(C(=O)c1ccc(OCC=C(c2ccccc2)c2ccccc2)cc1)c1ccccc1I | -14% | . | -10% | . | . | .
CC1CCN(CC2CCN(C(=O)Nc3ccc(Br)cc3F)CC2)CC1 | . | -10% | . | -18% | . | .
CCOC(=O)c1c(C)[nH]c(N=Nc2cccc(C)c2)c1C | -12% | ? | 1% | -25% | ? | -5
O=C(COc1ccccc1[N+](=O)[O-])Nc1cccc(Cl)c1N1CCOCC1 | ? | 16µM* | ? | 15µM* | ? | 14
COCCCNc1ncnc2c1c(-c1ccccc1)cn2-c1ccc(C)c(Cl)c1 | . | 18µM* | . | ? | . | .
COc1ccccc1NC(=O)N1CCc2[nH]c3ccc(Cl)cc3c2C1 | ? | 21µM* | 0% | ? | 16µM* | .
CCOc1ccc(N=Nc2c(=O)[nH]n3c(=O)cc(C)[nH]c23)cc1 | -39% | 21µM* | -16% | ? | ? | 16
CCOC(=O)c1cc(CC)sc1N1C(=O)CC(Sc2ccccc2C(=O)O)C1=O (stereo not drawn) | ? | 2.9µM* | ? | 4.1µM* | 16% | 27
Cc1ccc2c(Cl)c(C)c(N3CCOCC3)nc2n1 | . | 21% | . | -17% | . | 15
O=C1c2ccccc2C(=O)c2[nH]c(=O)[nH]c21 | 4µM* | 2.1µM* | 7.1µM* | 1.8µM* | 7.3µM* | ?
O=C(Nc1ccc(OC(F)(F)F)cc1)N1CCN(c2ccnc3cc(Cl)ccc23)CC1 | ? | 4.6µM* | 28µM* | 5.2µM* | 18µM* | ?
Cc1ccccc1-c1nc(-c2ccc(NC(=O)c3ccc(Br)o3)cc2)no1 | ? | 16µM* | -13% | ? | ? | 6
NC(Cc1ccc(O)c(O)c1)C(=O)O (stereo not drawn) | -37% | 3.7µM* | -11% | 2.9µM* | . | .
COc1ccccc1CCNC(=O)c1cc2c(=O)n3cccc(C)c3nc2n1C | . | -26% | . | -27% | . | .
